# Laboratory results: the supplement of paper PMC12350171
# Structures can show the parent of a compound that is named as a salt. Unmarked numbers belong to inactive results.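 The calls were made as follows: active = AUC significantly below DMSO controls by Student t-fit with adjusted P under 0.01; inactive = not significantly reduced.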
# Tested on: Haemophilus parainfluenzae
# Test: growth AUC normalised to DMSO control (fraction of control); higher = less growth inhibition, active = hit call of the paper
# Conditions: 20 µM
# Method in brief: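 After two anaerobic passages, pathogens were added at a starting OD578 of 0.01 to pre-reduced mGAM plates holding compound at 20 μM with 1% DMSO; hemin and NAD were supplemented for Haemophilus parainfluenzae. Sealed with breathable membranes, plates were read at OD578 hourly for 24 h, in three biological replicates. The trapezoidal rule, applied up to the exponential-to-stationary transition, gave the growth-curve AUC, which was normalised to DMSO controls on the same plate.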
row,Compound,growth AUC normalised to DMSO control
1,O=C(c1ccc(F)cc1)C1CCN(CCn2c(=O)[nH]c3ccccc3c2=O)CC1 [Ketanserin tartrate hydrate],0.928
2,CO[C@@]1(NC(=O)Cc2cccs2)C(=O)N2C(C(=O)O)=C(COC(N)=O)CS[C@@H]21 [Cefoxitin sodium salt],0.0362 (active)
3,CN(CCCCCCCCCCN(C)C(=O)Oc1cccc([N+](C)(C)C)c1)C(=O)Oc1cccc([N+](C)(C)C)c1 [Demecarium bromide],0.923
4,COc1cc(Cc2cnc(N)nc2N)cc(OC)c1OC [Trimethoprim],0.0255 (active)
5,COc1c2occc2c(OC)c2c(=O)cc(C)oc12 [Khellin],0.993
6,C=C1c2c(Cl)ccc(O)c2C(O)=C2C(=O)[C@]3(O)C(O)=C(C(N)=O)C(=O)[C@@H](N(C)C)[C@@H]3[C@@H](O)[C@H]12.O=C(O)c1cc(S(=O)(=O)O)ccc1O [Meclocycline sulfosalicylate],0.0341 (active)
7,COc1ccccc1O [Guaiacol],0.998
8,CN1CCCCC1CCN1c2ccccc2Sc2ccc([S+](C)[O-])cc21 (centres undefined) [Mesoridazine besylate],0.987
9,CN(C)c1ccc(O)c2c1C[C@H]1C[C@H]3[C@H](N(C)C)C(=O)C(C(N)=O)=C(O)[C@@]3(O)C(=O)C1=C2O [Minocycline hydrochloride],0.0348 (active)
10,COc1cc(C(=O)NS(=O)(=O)c2ccccc2C)ccc1Cc1cn(C)c2ccc(NC(=O)OC3CCCC3)cc12 [Zafirlukast],0.825
11,O=C(O)/C=C/c1ccc(Cn2ccnc2)cc1 [Ozagrel hydrochloride],1.03
12,OC(CCCN1CCCCC1)(c1ccccc1)c1ccccc1 [Diphenidol hydrochloride],1
13,Cc1ccc(N(CC2=NCCN2)c2cccc(O)c2)cc1 [Phentolamine hydrochloride],1.05
14,O=C1CN(/N=C/c2ccc(-c3ccc([N+](=O)[O-])cc3)o2)C(=O)N1 [Dantrolene sodium salt],1.03
15,Nc1ncn(C2OC(CO)C(O)C2O)c(=O)n1 (centres undefined) [Azacytidine-5],0.781
16,CCSc1ccc2c(c1)N(CCCN1CCN(C)CC1)c1ccccc1S2 [Thiethylperazine maleate],1.02
17,CCCC(=O)Nc1ncnc2c1ncn2[C@@H]1O[C@@H]2COP(=O)(O)O[C@H]2[C@H]1OC(=O)CCC [Bucladesine sodium salt],1
18,O=C(O)c1ccccc1Nc1cccc(C(F)(F)F)c1 [Flufenamic acid],0.932
19,CN1CCC(OC(c2ccccc2)c2ccccc2)CC1 [Diphenylpyraline hydrochloride],0.996
20,Cc1cc(N)c2ccccc2[n+]1CCCCCCCCCC[n+]1c(C)cc(N)c2ccccc21 [Dequalinium dichloride],0.907

row,Compound,growth AUC normalised to DMSO control
1,CC(=O)[C@@]1(O)CC[C@H]2[C@@H]3C[C@H](C)C4=CC(=O)C=C[C@]4(C)[C@@]3(F)[C@@H](O)C[C@@]21C [Fluorometholone],1
2,CN(C)c1nc(N(C)C)nc(N(C)C)n1 [Altretamine],1.05
3,N=C(N)NC(=O)c1nc(Cl)c(N)nc1N [Amiloride hydrochloride dihydrate],1.03
4,CCC(=O)OCC(=O)[C@@]1(OC(=O)CC)[C@@H](C)C[C@H]2[C@@H]3CCC4=CC(=O)C=C[C@]4(C)[C@@]3(Cl)[C@@H](O)C[C@@]21C [Beclomethasone dipropionate],0.969
5,CC(C)CC(=O)N[C@H](C(=O)N[C@H](C(=O)N[C@@H](CC(C)C)[C@@H](O)CC(=O)N[C@@H](C)C(=O)N[C@@H](CC(C)C)[C@@H](O)CC(=O)O)C(C)C)C(C)C [Pepstatin A],1.07
6,CCCNC(C)C(=O)Nc1ccccc1C (centres undefined) [Prilocaine hydrochloride],1.01
7,O=C(Nc1cccc2c(=O)cc(-c3nnn[nH]3)oc12)c1ccc(OCCCCc2ccccc2)cc1 [Pranlukast],0.996
8,CN1CCN2c3ncccc3Cc3ccccc3C2C1 (centres undefined) [Mirtazapine],1.49
9,N=C(N)N/N=C/c1c(Cl)cccc1Cl [Guanabenz acetate],0.972
10,Nc1nnc(-c2cccc(Cl)c2Cl)c(N)n1 [Lamotrigine],1.01
11,CC(C)COCC(CN(Cc1ccccc1)c1ccccc1)N1CCCC1 (centres undefined) [Bepridil hydrochloride],0.771
12,O=C(NCCO[N+](=O)[O-])c1cccnc1 [Nicorandil],0.987
13,COc1ccc(C(=O)c2ccccc2)c(O)c1 [Oxybenzone],1.06
14,Nc1nc(=O)c2nc(CNc3ccc(C(=O)N[C@@H](CCC(=O)O)C(=O)O)cc3)cnc2[nH]1 [Folic acid],0.978
15,C=CCc1ccccc1OCC(O)CNC(C)C (centres undefined) [Alprenolol hydrochloride],1.06
16,CCN(CC)CCNC(=O)c1cc(S(C)(=O)=O)ccc1OC [Tiapride hydrochloride],0.993
17,CC(C)N1CCN(c2ccc(OCC3COC(Cn4cncn4)(c4ccc(Cl)cc4Cl)O3)cc2)CC1 (centres undefined) [Terconazole],1.03
18,N=c1nc(N2CCCCC2)cc(N)n1O [Minoxidil],1.03
19,COc1ccc(C(Cl)=C(c2ccc(OC)cc2)c2ccc(OC)cc2)cc1 [Chlorotrianisene],0.951
